The results in this text go back to PubChem BioAssay (NCATS).

Molecules are shown by their SMILES. Records with an inconclusive call do not appear. Calls of active or inactive are those of the source. The call rests on the fitted dose curve; in most records, active means well fitted inhibition curve with a large enough effect; inconclusive means small, poorly fitted or top-dose-only effect; inactive means no such curve, though single readings can be large or run the other way.

For the experiment, the target named is Rap guanine nucleotide exchange factor 3 (Homo sapiens) (UniProt O95398). As to the kind of experiment: Counterscreen qHTS for antagonist of cAMP-regulated guanine nucleotide exchange factor 3 (EPAC1) (AID 1645888).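 Further: fluorescence loss as bound BODIPY-GDP is released from Rap1B; % of control where 0% means no effect.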 As to conditions: Rap1B-BODIPY-GDP nucleotide exchange, fluorescence; series mostly up to 154 µM; activity change, negative = inhibition: at the top concentration. The essentials: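 Rap1B–BODIPY-GDP (250 nM) with 50 uM GDP; compounds pin-transferred to 9.74 nM–152 uM final (activator) or from 7.32 nM upwards (inhibitor). Fluorescence Ex/Em 480/540 nm read at 5 and 30 min, then after adding cAMP or buffer, at room temperature.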
Rap guanine nucleotide exchange factor 3 (Homo sapiens), sequence (O95398 whole entry, looked up): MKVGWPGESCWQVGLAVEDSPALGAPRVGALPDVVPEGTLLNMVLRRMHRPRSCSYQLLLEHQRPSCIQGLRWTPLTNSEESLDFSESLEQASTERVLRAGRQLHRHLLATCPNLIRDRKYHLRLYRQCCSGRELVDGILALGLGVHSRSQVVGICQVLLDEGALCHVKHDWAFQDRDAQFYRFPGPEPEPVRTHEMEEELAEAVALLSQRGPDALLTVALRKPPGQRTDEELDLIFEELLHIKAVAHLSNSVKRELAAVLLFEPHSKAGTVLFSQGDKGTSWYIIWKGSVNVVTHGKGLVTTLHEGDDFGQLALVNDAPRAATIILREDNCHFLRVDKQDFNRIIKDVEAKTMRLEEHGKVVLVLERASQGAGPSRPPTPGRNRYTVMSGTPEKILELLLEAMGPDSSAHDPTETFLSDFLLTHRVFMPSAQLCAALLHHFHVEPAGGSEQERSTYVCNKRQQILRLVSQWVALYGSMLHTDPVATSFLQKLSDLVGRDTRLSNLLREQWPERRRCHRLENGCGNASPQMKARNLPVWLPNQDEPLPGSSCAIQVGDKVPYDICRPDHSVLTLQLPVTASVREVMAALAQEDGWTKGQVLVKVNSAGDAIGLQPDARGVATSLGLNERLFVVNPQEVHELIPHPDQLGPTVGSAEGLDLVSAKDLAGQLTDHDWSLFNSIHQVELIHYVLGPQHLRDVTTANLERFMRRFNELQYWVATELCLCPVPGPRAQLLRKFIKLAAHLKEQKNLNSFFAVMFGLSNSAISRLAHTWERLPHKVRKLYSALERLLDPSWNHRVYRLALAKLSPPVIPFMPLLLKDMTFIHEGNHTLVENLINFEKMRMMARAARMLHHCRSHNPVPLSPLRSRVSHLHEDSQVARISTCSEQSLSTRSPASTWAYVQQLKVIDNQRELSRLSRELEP
For orientation: Counterscreens check selectivity or assay interference.
As to `COC(=O)c1cc2ccccc2n1S(=O)(=O)c1ccccc1`, the “activity change, negative = inhibition” value is 9.13% (inactive).
The result for `O=c1c(/C=C(\O)c2ccccc2)nc2ccccc2n1-c1ccccc1` reads -1.75% [at 30.8 µM] (inactive); that for `CCOCCCNc1nc2c(C)cccn2c(=O)c1/C=C1\SC(=S)N(CC(C)C)C1=O`, 16.9% (inactive).
Then `Fc1ccc(Nc2cncc(-c3ccsc3)c2)cc1Cl`, with 3.53% (inactive).
The result for `O=C1OC(c2ccccc2)(c2ccccc2)c2ccccc21` reads 2.72% [at 30.8 µM] (inactive).
`CCCCN1C(=O)/C(=C/C=C2/CC(C)(C)CN2C)SC1=S`: the “activity change, negative = inhibition” value was 125% (inactive).
The result for `Cc1cc(/C=C2\SC(=S)N(Cc3ccco3)C2=O)c(C)n1-c1cccnc1` reads 37.6% (inactive); that for `COc1cccc(/C(O)=C/c2nc3ccc(C(=O)NCCc4ccc(Cl)cc4)cc3[nH]c2=O)c1`, 37.4% (inactive); that for `Cc1c2ccccc2nc2c(F)c(NCCO)c(F)c(F)c12`, 9.94% (inactive).
Then `Cc1ccc2c(c1)N(Cc1cccc(F)c1)C(=O)C(C)O2` (configuration not stated), with 0.501% (inactive); and `CN1CC=C2C(C#N)=C(N)C(C#N)(C#N)C(c3ccsc3)C2C1` (configuration not stated), with 92.8% (inactive).
The result for `CCOc1ccc(S(=O)(=O)Nc2cc(SCC(=O)O)c(O)c3ccccc23)cc1` reads 23.7% (inactive); that for `CN1c2ccccc2C(C)(C)C12C=Nc1c(cc(N3CCOCC3)c3ccccc13)O2` (configuration not stated), 34.1% (inactive).
Regarding `CC[n+]1c(/C=C/C=C/N(C(C)=O)c2ccccc2)sc2ccccc21`, the “activity change, negative = inhibition” value was 35.3% (inactive).
Then `O=[N+]([O-])/C=C/c1cn(Cc2ccc(Cl)cc2)c2ccccc12`, with 5.79% (inactive).
The result for `Cc1cccc(N2CCCC2=Nc2ccc(Br)cc2C#N)c1` reads -16.5% (inactive); that for `c1ccc(Oc2nc(-c3cccnc3)nc3ccccc23)cc1`, -26.6% (inactive).
